Experimental data as given in PubChem BioAssay (NCI).
This is part of a sample that, as a whole, favours compounds with a hit. Of some 83,000 tested, about 20% had one in any assay.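 Negative percent growth values reflect cell death: -40 means 40% of the cells present at the start died, and -100 means all died.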 Active and inactive are the calls of the source. The calls were made as follows: active = growth percent below 10; inactive = the rest.

Experiments:
Experiment in all cases: NCI-60 one-dose screen, 48 h (100 = growth as untreated, 0 = no growth, -100 = all killed)
Details in all cases: 10 µM unless noted
NCI-H23 lung = system: NCI-H23 lung
NCI-H226 lung = system: NCI-H226 lung
NCI-H322M lung = system: NCI-H322M lung
HOP-62 NSCLC = system: HOP-62 NSCLC
NCI-H460 lung = system: NCI-H460 lung
HOP-92 NSCLC = system: HOP-92 NSCLC
NCI-H522 lung = system: NCI-H522 lung
A549/ATCC NSCLC = system: A549/ATCC NSCLC
786-0 renal = system: 786-0 renal
COLO 205 colon = system: COLO 205 colon

Measured: growth

CCCCCCNC(=O)Oc1ccc(/C(=C(/C)c2ccc(OC)cc2)c2ccc(OCCN3CCCC3)cc2)cc1
inactive: NCI-H23 lung 78.8% | NCI-H226 lung 96.6% | NCI-H322M lung 86.2% | HOP-62 NSCLC 88.4% | NCI-H460 lung 55.3% | HOP-92 NSCLC 62.8% | NCI-H522 lung 92.2% | A549/ATCC NSCLC 73.3% | 786-0 renal 40.9% | COLO 205 colon 76.2%

CCOC(=O)c1c(NCC(=O)Nc2ccc(Br)cc2)sc2c1CCCC2
active: NCI-H522 lung -48.8%
inactive: NCI-H23 lung 26.3% | NCI-H226 lung 40.7% | NCI-H322M lung 85.6% | HOP-62 NSCLC 69.2% | NCI-H460 lung 68.9% | HOP-92 NSCLC 67.7% | A549/ATCC NSCLC 73.2% | 786-0 renal 21.2% | COLO 205 colon 33.3%

Cn1cc(-c2nnc(N)nc2-c2cn(C)c3ccc(F)cc23)c2cc(F)ccc21
inactive: NCI-H23 lung 101% | NCI-H226 lung 97.4% | NCI-H322M lung 101% | HOP-62 NSCLC 90.7% | NCI-H460 lung 102% | HOP-92 NSCLC 116% | A549/ATCC NSCLC 77.2% | 786-0 renal 86.1% | COLO 205 colon 107%

CSc1nccc(-c2c(-c3ccc(F)c(OCc4ccc(F)cc4)c3)nc3sccn23)n1
inactive: NCI-H23 lung 60.2% | NCI-H226 lung 76.6% | NCI-H322M lung 91.3% | HOP-62 NSCLC 104% | NCI-H460 lung 89.8% | HOP-92 NSCLC 54.5% | A549/ATCC NSCLC 78.7% | 786-0 renal 74.4% | COLO 205 colon 83.8%

O=C1[C@H]2Cc3c([nH]c4ccccc34)[C@@H](c3ccc(Cl)cc3)N2C(=O)CN1C1CCN(Cc2c(Cl)cccc2Cl)CC1
active: 786-0 renal -64%
inactive: NCI-H23 lung 27.7% | NCI-H226 lung 81.6% | NCI-H322M lung 103% | HOP-62 NSCLC 84.9% | NCI-H460 lung 86% | HOP-92 NSCLC 21.5% | NCI-H522 lung 74.6% | A549/ATCC NSCLC 87.6% | COLO 205 colon 103%

COc1cc(-c2nc(SCc3ccc(C)cc3)[nH]c(=O)c2C#N)ccc1OCc1ccccc1
inactive: NCI-H23 lung 106% | NCI-H226 lung 96.2% | NCI-H322M lung 104% | HOP-62 NSCLC 104% | NCI-H460 lung 104% | HOP-92 NSCLC 113% | A549/ATCC NSCLC 102% | 786-0 renal 103% | COLO 205 colon 119%

O=C(CCCCCCN1CC(=O)N2[C@@H](c3ccccc3)c3[nH]c4ccccc4c3C[C@H]2C1=O)NO
inactive: NCI-H23 lung 70.9% | NCI-H226 lung 105% | NCI-H322M lung 72.4% | HOP-62 NSCLC 58.5% | NCI-H460 lung 54.2% | HOP-92 NSCLC 57.9% | A549/ATCC NSCLC 95.9% | 786-0 renal 93.3%

C#C[C@]1(O)CC[C@H]2[C@@H]3CC=C4c5sc(-c6cccc(F)c6)nc5CC[C@]4(C)[C@H]3CC[C@@]21C
inactive: NCI-H23 lung 84.2% | NCI-H226 lung 83.5% | NCI-H322M lung 73.8% | HOP-62 NSCLC 91.4% | NCI-H460 lung 93.5% | HOP-92 NSCLC 113% | A549/ATCC NSCLC 83.8% | 786-0 renal 65.3% | COLO 205 colon 97.9%

CCNC(=NCCCN(C)C)N/C(N)=N/c1nc2ccccc2s1
inactive: NCI-H23 lung 98.7% | NCI-H226 lung 92.7% | NCI-H322M lung 91.5% | HOP-62 NSCLC 82.4% | NCI-H460 lung 104% | HOP-92 NSCLC 58.1% | NCI-H522 lung 99.2% | A549/ATCC NSCLC 89.8% | 786-0 renal 84.6% | COLO 205 colon 78.7%

Cn1cc(-c2nn3cc(-c4ccncc4)nc3s2)c2cc(Cl)ccc21
active: HOP-92 NSCLC 0.128%
inactive: NCI-H23 lung 44.5% | NCI-H226 lung 86.1% | NCI-H322M lung 78.3% | HOP-62 NSCLC 67.4% | NCI-H460 lung 51.5% | NCI-H522 lung 46% | A549/ATCC NSCLC 64% | 786-0 renal 89.1% | COLO 205 colon 31.9%

O=C(/C=C1\C=CN(CCCCCCF)c2ccccc21)n1ccc2ccccc21
inactive: NCI-H23 lung 89.5% | NCI-H226 lung 48.4% | NCI-H322M lung 96.6% | HOP-62 NSCLC 85.8% | NCI-H460 lung 110% | HOP-92 NSCLC 70.3% | A549/ATCC NSCLC 102% | 786-0 renal 111% | COLO 205 colon 103%

O=C(/C=C1\C=CN(CCCCO)c2ccccc21)n1ccc2ccccc21
inactive: NCI-H23 lung 101% | NCI-H226 lung 86.4% | NCI-H322M lung 102% | HOP-62 NSCLC 84.2% | NCI-H460 lung 103% | HOP-92 NSCLC 98.4% | A549/ATCC NSCLC 105% | 786-0 renal 107% | COLO 205 colon 104%

CCc1ccc(NC(=O)N[C@@H](Cc2cccc(F)c2)C(=O)N[C@@H]2C(=O)N3CCC[C@H]3C(=O)N3CCCC[C@H]3C(=O)N[C@@H](CO)C(=O)N3C[C@H](C)C[C@H]3C(=O)O[C@H]2C)c(F)c1
inactive: NCI-H23 lung 32.9% | NCI-H322M lung 51.1% | HOP-62 NSCLC 37.8% | NCI-H460 lung 14.4% | A549/ATCC NSCLC 36.3% | 786-0 renal 44.1%
active: NCI-H226 lung -1.86% | HOP-92 NSCLC 2.76% | COLO 205 colon -50.4%

O=C1Nc2ccc(Cl)cc2/C1=C/c1ccc(OCc2ccc(Br)cc2F)cc1
inactive: NCI-H23 lung 98.6% | NCI-H226 lung 73.5% | NCI-H322M lung 99.6% | HOP-62 NSCLC 101% | NCI-H460 lung 103% | HOP-92 NSCLC 95% | NCI-H522 lung 100% | A549/ATCC NSCLC 102% | 786-0 renal 102% | COLO 205 colon 103%

O=C(Nc1cccc(Cl)c1)Nc1nc2ccc([N+](=O)[O-])cc2s1
inactive: A549/ATCC NSCLC 10%
active: NCI-H23 lung -20.9% | NCI-H226 lung -7.2% | NCI-H322M lung 8.75% | HOP-62 NSCLC -1.84% | NCI-H460 lung 2.75% | HOP-92 NSCLC -11.9% | 786-0 renal 8.65% | COLO 205 colon -54.2%

CCCCCc1ccc(S(=O)(=O)N(C(C)=O)c2cccc(-c3csc(N(CCN4CCN(C)CC4)C(C)=O)n3)c2)cc1
active: NCI-H460 lung -21.4% | 786-0 renal 6.89% | COLO 205 colon -61%
inactive: NCI-H23 lung 48.9% | NCI-H226 lung 85.3% | NCI-H322M lung 61.1% | HOP-62 NSCLC 83.5% | HOP-92 NSCLC 34% | NCI-H522 lung 69.8% | A549/ATCC NSCLC 39.5%

CS(=O)(=O)c1nccc(-c2c(-c3ccc(F)c(OCc4ccccc4)c3)nc3sccn23)n1
inactive: NCI-H23 lung 98.4% | NCI-H226 lung 82.1% | NCI-H322M lung 22.3% | HOP-62 NSCLC 105% | NCI-H460 lung 43.5% | A549/ATCC NSCLC 103% | 786-0 renal 80.5% | COLO 205 colon 106%
active: HOP-92 NSCLC -5.33%
